SMILES strings stand for the structures. Results filed as inconclusive are left out. The source made the active and inactive calls. How the source made its calls: active means hit-call score of the fitted dose curve at least 0.9, where 1 is the maximum; inconclusive means response in the unintended direction; inactive means score below 0.9.

This test has as its system rainbow trout Peroxisome Proliferator-activated Receptor gamma (PPARg), gene 110528708. The experiment in a line: ATG_rtPPARg_EcoTox2: Attagene TRANS-FACTORIAL EcoTox-2 HepG2 Assay for rainbow trout Peroxisome Proliferator-activated Receptor gamma (PPARg). On the procedure:
ATG_EcoTox2 is a cell-based, multiplexed assay created by modifying the existing Attagene TRANS-FACTORIAL system to include a panel of nuclear receptors from some or all the following species: human (Homo sapiens), african clawed frog (Xenopus laevis), rainbow trout (Oncorhynchus mykiss), japanese medaka (Oryzias latipes), and zebrafish (Danio rerio). The ECOTOX2-FACTORIAL format uses HepG2, a human liver cell line, with measurements taken at 24 hours after chemical dosing in a 24-well plate. ATG_rtPPARg_EcoTox2 is one of 29 assay components calculated in the ATG_EcoTox2 assay. It is designed to make measurements of mRNA induction, a form of inducible reporter, as detected with fluorescence intensity signals by Reverse transcription polymerase chain reaction (RT-PCR) and Capillary electrophoresis technology.The assay endpoint ATG_rtPPARg_EcoTox2 was analyzed in the positive analysis fitting direction relative to DMSO as the negative control and baseline of activity. Using a type of inducible reporter, measures of mRNA for gain-of-signal activity can be used to understand the reporter gene at the transcription factor-level as they relate to the gene PPARg. Furthermore, this assay endpoint can be referred to as a primary readout, because this assay has produced multiple assay endpoints where this one serves a reporter gene function. To generalize the intended target to other relatable targets, this assay endpoint is annotated to the nuclear receptor intended target family, where the subfamily is non-steroidal.
Human liver HepG2 cells are transiently transfected with multiple reporter transcription units (MRTUs) in 6-well plates using FuGene 6 reagent (Roche; 3 ml FuGene/1 mg DNA). The MRTU constructs are regulated by a cis-regulating element (promoter). Each RTU expresses a GAL4-UAS that regulates the transcription of a nearby target reporter gene sequence. A major difference between the CIS and TRANS system is that in CIS activities of endogenous TFs are measured, whereas the TRANS assay evaluates changes in activities of exogenous, chimeric NR-Gal4 proteins. […] At the end of 24 hour incubation, total RNA was isolated using TriZol reagent (Invitrogen). The isolated RNA is then reverse-transcribed using oligo(dT) primer and Mo-MLV reverse transcriptase (Invitrogen) with DNAse I (Ambion) treatment for 30 min. The one-tenth of the produced cDNA was amplified by PCR using Taq DNA polymerase (Invitrogen) and two reporter sequence-specific primers. […] The fragments were purified using Qiaquick PCR columns (Qiagen), analyzed on an ABI 3130xL genetic analyzer (Applied Biosystems) with peak positions identified by using a set of X-rhodamine (ROX)-labeled MapMarker1000 molecular weight standards (BioVentures). […]
Regarding `Cc1ccc(C)c(OCCCC(C)(C)C(=O)O)c1`, the result was inactive.

Consider `CC(C)OC(=O)C(C)(C)Oc1ccc(C(=O)c2ccc(Cl)cc2)cc1`, for which the compound was called inactive. The same measure for `C[C@]12C=CC(=O)C=C1CC[C@@H]1[C@@H]2C(=O)C[C@@]2(C)[C@H]1CC[C@]2(O)C(=O)CO`: “inactive”. Turning to `CC(C)(Oc1ccc(Cl)cc1)C(=O)O`, the compound was called inactive.
